The record followed here is PubChem BioAssay (EPA / NIEHS).

Records with an inconclusive call do not appear. Calls of active or inactive are those of the source. Rule for the calls, unless noted: active = hit-call score of the fitted dose curve at least 0.9, where 1 is the maximum; inconclusive = response in the unintended direction; inactive = score below 0.9.

The nature of test [1]: BSK_3C_Proliferation: Cell Proliferation Assessment in the BioMAP Diversity Plus: 3C Assay (AID 2283006; active = hit-call score of the fitted dose curve at least 0.9, where 1 is the maximum; inactive = score below 0.9;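 for AC50: potency may reflect either rise or fall in cell number versus DMSO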). Particulars: primary human endothelial cells (HUVEC). The gist of the method: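 Proliferation as total protein: sulforhodamine B (0.1%) stain of TCA-fixed subconfluent human umbilical vein endothelial cells, absorbance 560 nm, 48 h after dosing. Activity fitted in both directions against DMSO baseline.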

Test [2] deals with Retinoic acid receptor RXR-alpha (Homo sapiens) (UniProt P19793). Kind of test: ATG_RXRa_TRANS: Attagene TRANS-FACTORIAL HepG2 Assay for human Retinoid X Receptor alpha (RXRa) (AID 2283012). The gist of the method: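 TRANS format reporting activity of exogenous RXRa-Gal4 chimera in transiently transfected HepG2, 24 h exposure. Reporter transcripts quantified by RT-PCR with capillary electrophoresis, with gain of signal scored relative to DMSO.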

Read-out in test [3]: Intercellular Adhesion Molecule 1 (ICAM1), ICAM1 (gene 3383)
Kind of test: BSK_3C_ICAM1: BioMAP Diversity Plus: 3C Assay for Intercellular Adhesion Molecule 1 (ICAM1) Biomarker Activity (AID 2283003; active = hit-call score of the fitted dose curve at least 0.9, where 1 is the maximum; inactive = score below 0.9). Particulars: primary human endothelial cells (HUVEC); actives raise or lower the signal. A digest of the protocol:
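ELISA readout of ICAM1 in human umbilical vein endothelial cells in the 3C system, taken 24 h post-dose. Gain or loss of signal versus DMSO was fitted in both directions, with SRB total-protein staining run in parallel.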

The target in test [4] is Nuclear receptor subfamily 1 group I member 2 (Homo sapiens) (UniProt O75469). The experiment in a line: ATG_PXR_TRANS: Attagene TRANS-FACTORIAL HepG2 Assay for human Pregnane X Receptor (PXR) (AID 2283008). A digest of the protocol: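 Transient HepG2 transfectants carrying multiplexed reporter transcription units; PXR activity read through a Gal4 chimera. 24 h exposure. RT-PCR/CE fluorescence; upward curve fit referenced to DMSO.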

Test [5] deals with human RAR-related Orphan Receptor gamma (RORg), RORC (gene 6097) (UniProt P51449). The experiment in a line: ATG_RORg_TRANS: Attagene TRANS-FACTORIAL HepG2 Assay for human RAR-related Orphan Receptor gamma (RORg) (AID 2283011). The gist of the method:
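Chimeric RORg-Gal4 transactivation in transfected HepG2; 24 h exposure; RT-PCR/capillary electrophoresis readout of reporter mRNA, DMSO baseline.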

Test [6] concerns the target human Retinoid X Receptor beta (RXRb), RXRB (gene 6257) (UniProt P28702). The experiment in a line: ATG_RXRb_TRANS: Attagene TRANS-FACTORIAL HepG2 Assay for human Retinoid X Receptor beta (RXRb) (AID 2283013). The gist of the method:
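Readout is reporter transcript induction after 24 h dosing. It is measured by RT-PCR of total RNA followed by fluorescent capillary electrophoresis. HepG2 liver cells carry transfected multiple reporter units driven by an exogenous RXRb-Gal4 fusion; activity is relative to DMSO.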

The target in test [7] is human Thyroid Receptor alpha (THRa1), THRA (gene 7067) (UniProt P10827). Kind of test: ATG_THRa1_TRANS: Attagene TRANS-FACTORIAL HepG2 Assay for human Thyroid Receptor alpha (THRa1) (AID 2283014). The gist of the method:
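Measured here is mRNA from a GAL4-UAS reporter in transfected HepG2 cells carrying a Gal4-fused receptor, 24 h post-dose. DMSO served as negative control and baseline.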

Test [8] has as its target Peroxisome proliferator-activated receptor gamma (Homo sapiens) (UniProt P37231). The experiment in a line: ATG_PPARg_TRANS: Attagene TRANS-FACTORIAL HepG2 Assay for human Peroxisome Proliferator-activated Receptor-gamma (PPARg) (AID 2283007). A digest of the protocol: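 HepG2 cells are transiently transfected with GAL4-UAS reporter units driven by chimeric NR-Gal4 fusions and dosed for 24 h. Reporter mRNA is quantified by RT-PCR, 6-FAM labelling, HpaI digestion and capillary electrophoresis. Induction is scored against DMSO.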

Sequence of Nuclear receptor subfamily 1 group I member 2 (Homo sapiens) (O75469 whole entry, looked up, the tested form may be a part): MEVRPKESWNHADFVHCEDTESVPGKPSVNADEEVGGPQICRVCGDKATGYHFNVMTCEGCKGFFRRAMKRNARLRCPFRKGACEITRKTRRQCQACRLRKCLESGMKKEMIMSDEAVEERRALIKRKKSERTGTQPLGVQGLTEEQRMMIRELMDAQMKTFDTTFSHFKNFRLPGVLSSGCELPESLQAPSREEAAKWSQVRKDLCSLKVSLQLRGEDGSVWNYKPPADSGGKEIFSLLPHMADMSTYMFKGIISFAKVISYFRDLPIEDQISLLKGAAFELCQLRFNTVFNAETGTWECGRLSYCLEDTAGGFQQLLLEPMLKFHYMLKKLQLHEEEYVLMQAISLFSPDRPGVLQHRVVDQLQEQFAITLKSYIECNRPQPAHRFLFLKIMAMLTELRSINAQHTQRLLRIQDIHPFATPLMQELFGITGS
Sequence of Retinoic acid receptor RXR-alpha (Homo sapiens) (P19793 whole entry, looked up, the tested form may be a part): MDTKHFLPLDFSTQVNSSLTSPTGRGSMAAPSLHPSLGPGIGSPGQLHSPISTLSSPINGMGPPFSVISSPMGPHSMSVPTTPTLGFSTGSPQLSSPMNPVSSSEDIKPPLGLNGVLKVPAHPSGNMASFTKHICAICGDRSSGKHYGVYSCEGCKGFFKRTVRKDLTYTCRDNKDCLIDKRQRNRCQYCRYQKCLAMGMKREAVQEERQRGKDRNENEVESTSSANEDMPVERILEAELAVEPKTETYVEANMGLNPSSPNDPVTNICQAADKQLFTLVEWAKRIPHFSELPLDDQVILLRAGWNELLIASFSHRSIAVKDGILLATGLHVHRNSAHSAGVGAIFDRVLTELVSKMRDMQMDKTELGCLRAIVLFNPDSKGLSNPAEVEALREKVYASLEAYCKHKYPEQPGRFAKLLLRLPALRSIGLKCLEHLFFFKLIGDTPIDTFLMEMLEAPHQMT
Sequence of human Retinoid X Receptor beta (RXRb), RXRB (gene 6257) (P28702 whole entry, looked up, the tested form may be a part): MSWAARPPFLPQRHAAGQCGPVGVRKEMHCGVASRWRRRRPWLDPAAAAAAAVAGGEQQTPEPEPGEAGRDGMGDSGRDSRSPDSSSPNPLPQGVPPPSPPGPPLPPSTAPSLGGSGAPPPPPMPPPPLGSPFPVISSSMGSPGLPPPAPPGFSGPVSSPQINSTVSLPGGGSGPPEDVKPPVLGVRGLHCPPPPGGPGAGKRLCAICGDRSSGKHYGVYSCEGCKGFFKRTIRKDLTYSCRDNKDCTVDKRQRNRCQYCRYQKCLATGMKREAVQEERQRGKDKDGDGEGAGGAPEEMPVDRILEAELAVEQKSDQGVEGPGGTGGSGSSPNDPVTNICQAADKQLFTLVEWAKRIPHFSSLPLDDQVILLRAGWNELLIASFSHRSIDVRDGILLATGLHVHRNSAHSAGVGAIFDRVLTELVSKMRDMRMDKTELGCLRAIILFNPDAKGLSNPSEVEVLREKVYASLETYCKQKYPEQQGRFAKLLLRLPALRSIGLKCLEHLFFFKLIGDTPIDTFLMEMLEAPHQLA
Sequence of Peroxisome proliferator-activated receptor gamma (Homo sapiens) (P37231 whole entry, looked up, the tested form may be a part): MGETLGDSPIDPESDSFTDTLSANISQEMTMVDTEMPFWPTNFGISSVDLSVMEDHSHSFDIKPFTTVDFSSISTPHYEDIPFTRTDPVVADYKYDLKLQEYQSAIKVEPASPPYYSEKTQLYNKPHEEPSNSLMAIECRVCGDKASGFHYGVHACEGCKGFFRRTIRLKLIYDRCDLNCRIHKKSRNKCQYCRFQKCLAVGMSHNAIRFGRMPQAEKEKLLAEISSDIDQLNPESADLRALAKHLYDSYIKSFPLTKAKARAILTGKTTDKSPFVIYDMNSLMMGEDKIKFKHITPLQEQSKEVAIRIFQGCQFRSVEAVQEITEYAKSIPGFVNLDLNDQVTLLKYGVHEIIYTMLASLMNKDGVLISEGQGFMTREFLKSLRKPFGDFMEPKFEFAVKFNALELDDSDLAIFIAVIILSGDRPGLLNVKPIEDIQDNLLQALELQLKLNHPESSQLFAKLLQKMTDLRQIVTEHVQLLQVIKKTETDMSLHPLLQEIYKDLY
Sequence of human RAR-related Orphan Receptor gamma (RORg), RORC (gene 6097) (P51449 whole entry, looked up, the tested form may be a part): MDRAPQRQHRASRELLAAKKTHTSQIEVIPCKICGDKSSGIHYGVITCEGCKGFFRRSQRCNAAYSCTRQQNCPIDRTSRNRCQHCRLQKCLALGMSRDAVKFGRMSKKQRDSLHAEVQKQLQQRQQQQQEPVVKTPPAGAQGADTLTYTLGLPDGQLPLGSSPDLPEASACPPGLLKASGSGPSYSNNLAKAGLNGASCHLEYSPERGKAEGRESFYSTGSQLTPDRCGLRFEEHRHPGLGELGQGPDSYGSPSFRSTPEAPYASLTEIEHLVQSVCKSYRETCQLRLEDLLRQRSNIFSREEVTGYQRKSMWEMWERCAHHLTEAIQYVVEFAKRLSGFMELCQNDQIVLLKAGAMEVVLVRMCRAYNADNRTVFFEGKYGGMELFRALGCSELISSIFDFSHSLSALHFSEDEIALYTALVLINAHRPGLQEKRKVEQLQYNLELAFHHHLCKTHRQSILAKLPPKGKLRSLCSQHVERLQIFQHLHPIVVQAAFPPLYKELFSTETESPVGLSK
Sequence of human Thyroid Receptor alpha (THRa1), THRA (gene 7067) (P10827 whole entry, looked up, the tested form may be a part): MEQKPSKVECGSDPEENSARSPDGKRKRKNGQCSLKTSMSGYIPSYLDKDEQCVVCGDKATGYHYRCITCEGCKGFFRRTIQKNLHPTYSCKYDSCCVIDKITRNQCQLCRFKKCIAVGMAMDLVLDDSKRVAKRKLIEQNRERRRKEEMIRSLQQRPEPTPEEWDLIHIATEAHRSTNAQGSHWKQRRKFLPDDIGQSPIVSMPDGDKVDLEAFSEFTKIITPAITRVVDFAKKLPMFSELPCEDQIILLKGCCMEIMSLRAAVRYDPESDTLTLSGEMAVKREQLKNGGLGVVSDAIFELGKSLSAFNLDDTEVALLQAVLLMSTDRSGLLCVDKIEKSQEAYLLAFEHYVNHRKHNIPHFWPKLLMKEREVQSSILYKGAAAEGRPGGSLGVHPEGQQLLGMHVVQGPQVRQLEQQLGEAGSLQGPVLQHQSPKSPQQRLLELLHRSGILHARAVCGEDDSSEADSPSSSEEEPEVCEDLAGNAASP

`CN(C)CCCN1c2ccccc2Sc2ccc(Cl)cc21`: the AC50 in test [1] was 25 µM (active). In test [2], the outcome was inactive.
Consider `CCCC(=O)O`, for which the outcome in test [3], in test [1], in test [4] and in test [5] was inactive.
Turning to `CC(=O)[C@@]1(O)CC[C@H]2[C@@H]3CCC4=CC(=O)CC[C@]4(C)[C@H]3CC[C@@]21C`, the result in test [3], in test [1], in test [5], in test [2] and in test [6] was inactive.
On to `O=C1O[C@H]([C@H](O)CO)C(O)=C1O`, for which the result in test [3], in test [1], in test [5], in test [2], in test [6] and in test [7] was inactive.
On to `O=C1c2c(O)cccc2Cc2cccc(O)c21`, for which the outcome in test [3], in test [6] and in test [7] was inactive. The AC50 in test [1] was 15 µM (active).
With `O=Cc1ccccc1C=O`, the outcome in test [3], in test [1], in test [8] and in test [6] was inactive.
For `Cc1cc(SC2=C(O)C[C@@](CCc3ccc(N)cc3)(C(C)C)OC2=O)c(C(C)(C)C)cc1CO`, the result in test [3], in test [1], in test [5], in test [2] and in test [6] was inactive.
Turning to `CCCCCCCC(=O)OC`, the outcome in test [3], in test [1], in test [6] and in test [7] was inactive.
As to `CCc1cc(C2=C(C(=O)O)N(c3ccccc3C(F)(F)F)S(=O)(=O)c3ccccc32)cc2c1OCO2`, the outcome in test [3], in test [5] and in test [2] was inactive. Moreover, the AC50 in test [1] was 16.6 µM (active); in test [4], 1.42 µM (active).
As for `c1ccc2occc2c1`, the result in test [3], in test [1], in test [5] and in test [7] was inactive.
As for `CCCCC(CC)COC(=O)CCCCCCCC(=O)OCC(CC)CCCC` (centres undefined), the outcome in test [3], in test [1], in test [4], in test [2] and in test [6] was inactive.
Regarding `CC(C)OC(=O)C(C)(C)Oc1ccc(C(=O)c2ccc(Cl)cc2)cc1`, the outcome in test [3], in test [5] and in test [2] was inactive. Also, the AC50 in test [1] is 15.8 µM (active); in test [6], 26.9 µM (active).
With `COC(=O)[C@H]1[C@H]2C[C@@H]3c4[nH]c5cc(OC)ccc5c4CCN3C[C@H]2C[C@@H](OC(=O)c2cc(OC)c(OC)c(OC)c2)[C@@H]1OC`, the result in test [3], in test [8], in test [2], in test [6] and in test [7] was inactive. The AC50 in test [1] was 16.9 µM (active).
For the molecule `CCCCOC(=O)CCCCC(=O)OCCCC`, the result in test [3], in test [1], in test [8], in test [2], in test [6] and in test [7] was inactive.
Take `CC(C)NCC(O)c1ccc(O)c(O)c1` (centres undefined): the outcome in test [3], in test [1], in test [5] and in test [6] was inactive.
As to `O=C(O)CN(CC(=O)O)CC(=O)O`, the result in test [3], in test [1], in test [5], in test [2] and in test [6] was inactive.
On to `Nc1nc(Cl)nc2c1ncn2[C@H]1C[C@H](O)[C@@H](CO)O1`, for which the outcome in test [3], in test [2] and in test [6] was inactive. Besides, the AC50 in test [1] is 0.147 µM (active).
As to `C/C=C/c1ccc(OC)cc1`, the outcome in test [3], in test [1] and in test [6] was inactive.
`CC1(C)C(=O)NC(=O)N1CO`: the result in test [3] and in test [6] was inactive. In addition, the AC50 in test [1] is 5.5 µM (active).
With `CCCCC(CC)COP(=O)(OCC(CC)CCCC)OCC(CC)CCCC` (centres undefined), the result in test [3] was inactive. Besides, the AC50 was 20.6 µM (active) in test [1] and 0.227 µM (active) in test [4].
For the molecule `CCCC[C@H]1CN(CC2CCOCC2)C(=O)OC12CCN(C1(C)CCN(C(=O)c3c(C)ncnc3C)CC1)CC2`, the result in test [3], in test [1], in test [4], in test [2] and in test [6] was inactive.
Turning to `CCCCC(CC)CO` (centres undefined), the outcome in test [3], in test [1], in test [4], in test [5], in test [2] and in test [6] was inactive.
In the case of `CCCCCCC(CCCCCCCCCCC(=O)OCC(COC(C)=O)OC(C)=O)OC(C)=O` (centres undefined), the result in test [3] and in test [7] was inactive. Also, the AC50 is 10 µM (active) in test [1], 50 µM (active) in test [8] and 50 µM (active) in test [6].
As to `CC(=O)OCC(COC(C)=O)OC(C)=O`, the result in test [3], in test [1], in test [2] and in test [7] was inactive.
Consider `COc1ccc(OC(F)(F)F)cc1CN[C@H]1CCCN[C@H]1c1ccccc1`, for which the outcome in test [3], in test [2] and in test [6] was inactive. Moreover, the AC50 in test [1] is 28.2 µM (active).
As to `COC(=O)CCCC(=O)OC`, the result in test [3], in test [1] and in test [2] was inactive.

In general, AC50 refers to the concentration at which the activity in the assay is half-maximal.
